Compounds without any hit were thinned out: in the full panel of roughly 83,000, 20% have a hit.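 Method: cells in 96-well plates; compound added at one concentration; 48 h incubation; percent growth measured; values under 10 scored active.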 Unmarked numbers belong to inactive results. The source made the active and inactive calls.
Experiments:
Experiment in all cases: NCI-60 one-dose screen, 48 h (100 = growth as untreated, 0 = no growth, -100 = all killed)
Conditions in all cases: 10 µM unless noted
NCI-H23 lung = tested on: NCI-H23 lung
NCI-H226 lung = tested on: NCI-H226 lung
NCI-H322M lung = tested on: NCI-H322M lung
HOP-62 NSCLC = tested on: HOP-62 NSCLC
NCI-H460 lung = tested on: NCI-H460 lung
HOP-92 NSCLC = tested on: HOP-92 NSCLC
NCI-H522 lung = tested on: NCI-H522 lung
A549/ATCC NSCLC = tested on: A549/ATCC NSCLC
786-0 renal = tested on: 786-0 renal
COLO 205 colon = tested on: COLO 205 colon

Row | SMILES | growth (NCI-H23 lung) [%] | growth (NCI-H226 lung) [%] | growth (NCI-H322M lung) [%] | growth (HOP-62 NSCLC) [%] | growth (NCI-H460 lung) | growth (HOP-92 NSCLC) | growth (NCI-H522 lung) | growth (A549/ATCC NSCLC) | growth (786-0 renal) | growth (COLO 205 colon)
1 | COC(=O)c1cccc(NC2=C(Cl)C(=O)C(C)=C(C)C2=O)c1 | 92.4 | 85.9 | 100 | 94.8 | 101% | 33.9% | 95.8% | 115% | 104% | 114%
2 | Cn1cc(-c2nn3cc(-c4ccncc4)nc3s2)c2cc(F)ccc21 | 82 | 83.5 | 87.9 | 79.6 | 65.8% | 49.2% | 86.9% | 94.9% | 89.6% | 55%
3 | O=C1C(N2CCN(c3ccccc3)CC2)=C(Cl)C(=O)c2ncccc21 | 46.3 | 91.3 | 95.2 | 63.9 | 38.7% | 128% | -16.2% (active) | 91.5% | 105% | 65.2%
4 | O=[N+]([O-])c1ccc(NC(=S)NNC(=S)Nc2ccc(Br)cc2)cc1 | 86.1 | 97.3 | 63.3 | 94.9 | 97.6% | 99.9% | 81.1% | 83.9% | 99.2% | 112%
5 | CN1CCN(Cc2ccc(/C=N/Nc3ccnc4cc(Cl)ccc34)cc2)CC1 | 89.2 | 88.4 | 87.5 | 80.5 | 83.1% | 64.3% | 101% | 83.7% | 77.7% | 93.2%
6 | COc1ccc(C2C(C#N)=C(/N=C/c3ccc(Cl)cc3)Oc3c2sc2c(C)cccc32)cc1 (stereo not given) | 26.2 | 45.4 | 44.2 | 29.8 | 10.1% | 30.5% | -40.8% (active) | 34.2% | 39.2% | -22.3% (active)
7 | CN(C)c1ccc(/C=N/Nc2nc(N/N=C/c3ccc(N(C)C)cc3)nc(N3CCCCC3)n2)cc1 | 96.7 | 102 | 100 | 81.8 | 70.9% | 84% | 96.2% | 78.5% | 88.2% | 83.5%
8 | C#CCOc1ccc(/C=N/Nc2nc(-c3ccc(OC)cc3)cs2)cc1 | 68.9 | 63.7 | 95 | 97.6 | 77.3% | 68.6% | 70.1% | 77% | 89.2% | 96.1%
9 | CC1=C(C)C(=O)C(Nc2ccc3c(c2)OCO3)=C(Br)C1=O | 90 | 93 | 96.5 | 92.9 | 100% | -22.9% (active) | 96.5% | 102% | 103% | 122%
10 | CN1CCN(c2ccc(Nc3nc(NCCCNS(=O)(=O)c4cccc5ccccc45)c4sccc4n3)cc2)CC1 | 30.4 | 86 | 11.4 | 25.6 | -14% (active) | -43.6% (active) | -81.1% (active) | -9.22% (active) | -82.1% (active) | -74.1% (active)
11 | N#Cc1c(-c2cccs2)cc(-c2cnccn2)nc1SCC(=O)N/N=C/c1ccncc1 | 102 | 104 | 116 | 106 | 108% | 98.4% | 96.1% | 107% | 104% | 118%
12 | Fc1ccc2nc(-c3cnn4cccnc34)sc2c1 | 93.3 | 83.1 | 67.5 | 85.1 | 88.2% | 78.9% | 93.5% | 81% | 101% | 102%
13 | CN1CCN(c2ccc(Nc3nc(NCCNC(=O)c4ccccc4)c4sccc4n3)cc2)CC1 | 74.2 | 108 | 85.2 | 104 | 74% | 69.4% | 68.4% | 67.4% | 45.6% | 56.5%
14 | CCc1cc(OC(=O)N2CCN(CCC(C)(COC(C)(C)C)COC(C)(C)C)CC2)ccc1Nc1cc(-c2ccc(-n3cccn3)cc2)[nH]n1 | 83.9 | 67.1 | 101 | 91.7 | 74.4% | 73.1% | 80.7% | 81.1% | 85.8% | 80.8%
15 | O=C1/C(=C/c2cc(F)cc(F)c2)Cc2cc3c(cc21)OCO3 | 62.3 | 52.2 | 41.5 | 58 | 30.3% | 63.4% | 1.49% (active) | 59.8% | 61% | -15.2% (active)
16 | C#C[C@]1(O)CC[C@H]2[C@@H]3CC=C4c5sc(N6CCN(C)CC6)nc5CC[C@]4(C)[C@H]3CC[C@@]21C | 57 | 86.8 | 77.4 | 54.8 | 49.2% | 82.7% | 28.1% | 54.7% | -39.2% (active) | 66.5%
17 | Cc1ccc2c(n1)C(=O)C(Cl)=C(Nc1ccccc1C(=O)OC(C)(C)C)C2=O | 10.6 | 74.9 | 98.7 | 95.3 | 86.2% | -72% (active) | -33.8% (active) | 102% | -79.2% (active) | -66.1% (active)
18 | CCOC(=O)c1cccc(NC2=C(Cl)C(=O)C(C)=C(C)C2=O)c1 | 91.9 | 100 | 105 | 103 | 101% | 54.2% | 95% | 102% | 105% | 122%
19 | C#C[C@]1(O)CC[C@H]2[C@@H]3CC=C4c5sc(Nc6cc(Cl)ccc6OC)nc5CC[C@]4(C)[C@H]3CC[C@@]21C | 33.4 | 52.4 | 53.2 | 32.5 | 17% | -0.0409% (active) | 52.8% | 28.7% | -32.3% (active) | 21.8%
20 | Fc1cccc(Cl)c1/C=N/Nc1nc(N/N=C/c2c(F)cccc2Cl)nc(N2CCCCC2)n1 | 44.8 | 53.9 | 35.8 | 25.9 | 19.9% | -1.32% (active) | 10.4% | 21.6% | 28.3% | -16.7% (active)
21 | CC(=O)/C(N=Nc1ccc2oc(=O)ccc2c1)=C(\C)O | 27.5 | 42.6 | 55.1 | 26.2 | 14.6% | 2.61% (active) | 31% | 23.6% | 37.5% | 15.2%
22 | CN1CCN(c2ccc(Nc3nc(NCCCNS(=O)(=O)c4cccc(F)c4)c4sccc4n3)cc2)CC1 | 84 | 112 | 68 | 96.6 | 19.9% | 58.7% | -1.42% (active) | 44.8% | -24.1% (active) | 27.1%
23 | CN1CCN(c2ccc(Nc3nc(NCCCNS(=O)(=O)c4ccccc4)c4sccc4n3)cc2)CC1 | 90.6 | 111 | 80.3 | 105 | 36.9% | 59.2% | 44.8% | 62% | 7.25% (active) | 49.2%
24 | Cn1ncc2c(C(=O)c3ccc(F)cc3)nc(C(C)(C)C)nc21 | 95.8 | 101 | 97.8 | 94.8 | 101% | 56.4% | 91.8% | 91.9% | 101% | 108%
